Drawing on PubChem BioAssay (Tox21), this text covers Potency and activity change, negative = inhibition for 14 molecules.

Each structure is given as a SMILES string. Results filed as inconclusive are left out. Unmarked numbers belong to inactive results. Calls of active or inactive are those of the source. Calls follow the shape of the dose curve; as a rule, active = well fitted curve in the direction sought with a large enough effect in the repeat runs; inconclusive = weak or mixed curves; inactive = no such curve, though single readings can be large; an effect the other way counts as inactive or inconclusive.

Assay [1] deals with Cytochrome P450 2C9 (Homo sapiens) (UniProt P11712). The experiment in a line: Cytochrome P450 Family 2 Subfamily C Member 9 (CYP2C9) small molecule antagonists: luciferase reporter qHTS assay (AID 1671198). As to activity change, negative = inhibition: series mostly up to about 120 µM. The gist of the method: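 Enzyme-substrate mix preincubated with compound 10 min at room temperature; reaction started with NADPH regeneration solution, 1 h 37C. Luminescent luciferin product read after 20 min detection reagent.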
Chain of Cytochrome P450 2C9 (Homo sapiens) (P11712 whole entry, looked up): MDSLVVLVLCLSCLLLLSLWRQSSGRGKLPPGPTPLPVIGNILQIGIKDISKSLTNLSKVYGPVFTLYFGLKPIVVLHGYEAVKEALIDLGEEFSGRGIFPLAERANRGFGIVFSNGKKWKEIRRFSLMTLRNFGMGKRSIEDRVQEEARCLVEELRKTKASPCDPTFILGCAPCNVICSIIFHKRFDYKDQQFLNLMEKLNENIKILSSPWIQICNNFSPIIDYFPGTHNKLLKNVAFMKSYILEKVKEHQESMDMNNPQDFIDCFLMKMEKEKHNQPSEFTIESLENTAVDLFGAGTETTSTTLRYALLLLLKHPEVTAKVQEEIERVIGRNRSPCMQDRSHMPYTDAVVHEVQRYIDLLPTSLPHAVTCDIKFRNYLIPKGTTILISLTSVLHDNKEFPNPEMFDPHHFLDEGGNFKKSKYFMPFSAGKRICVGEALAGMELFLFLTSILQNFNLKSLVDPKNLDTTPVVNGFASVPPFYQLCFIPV
(Reporter assays use an easily measured gene product as a stand-in for the process of interest.)

Assay [2] deals with Cytochrome P450 1A2 (Homo sapiens) (UniProt P05177). Put plainly: Cytochrome P450 Family 1 Subfamily A Member 2 (CYP1A2) small molecule antagonists: luciferase reporter qHTS assay (AID 1671199). As to activity change, negative = inhibition: series mostly up to about 120 µM. In short, it runs like this: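 CYP1A2 turnover of a luminogenic substrate was quantified after 1 h with NADPH regeneration at room temperature. Furafylline served as positive control.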
Chain of Cytochrome P450 1A2 (Homo sapiens) (P05177 whole entry, looked up): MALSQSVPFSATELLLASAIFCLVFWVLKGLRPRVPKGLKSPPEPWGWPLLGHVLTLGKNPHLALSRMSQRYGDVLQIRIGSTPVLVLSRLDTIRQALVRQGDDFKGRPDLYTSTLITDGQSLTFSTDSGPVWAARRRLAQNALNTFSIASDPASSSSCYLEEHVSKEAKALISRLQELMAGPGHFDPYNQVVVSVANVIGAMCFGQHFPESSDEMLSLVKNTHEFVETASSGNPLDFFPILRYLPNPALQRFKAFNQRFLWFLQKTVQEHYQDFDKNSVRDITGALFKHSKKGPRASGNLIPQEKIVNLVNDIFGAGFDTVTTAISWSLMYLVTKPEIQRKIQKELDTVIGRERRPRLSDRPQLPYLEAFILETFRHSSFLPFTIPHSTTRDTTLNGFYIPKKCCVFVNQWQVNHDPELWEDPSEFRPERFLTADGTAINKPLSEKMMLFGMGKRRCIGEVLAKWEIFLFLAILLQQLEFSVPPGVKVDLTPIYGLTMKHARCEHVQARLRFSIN

The target in assay [3] is Voltage-gated inwardly rectifying potassium channel KCNH2 (Homo sapiens) (UniProt Q12809). The experiment in a line: Human Ether-a-go-go-Related Gene (hERG) channel small molecule antagonists: fluorescence cell-based qHTS assay (AID 1671200).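 As to activity change, negative = inhibition: hERG-expressing U2OS cells given a thallium stimulus after FluxOR II dye loading; series mostly up to about 77 µM.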 In short, it runs like this:
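U2OS cells expressing the channel were plated at 1000 cells/well, incubated overnight at 37 C, then loaded with FluxOR II thallium-sensitive dye for 1 h at room temperature in the dark, with a further 10 min at room temperature before stimulation.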
(The hERG channel carries a current that helps repolarise heart muscle cells.)
% is scaled to controls: 0 for no effect and ±100 for the full control effect; potency is read from the fitted curve at half-maximal effect.
Also: nearly all actives have a fitted effect of over 50% in size.

Chain of Voltage-gated inwardly rectifying potassium channel KCNH2 (Homo sapiens) (Q12809 whole entry, looked up): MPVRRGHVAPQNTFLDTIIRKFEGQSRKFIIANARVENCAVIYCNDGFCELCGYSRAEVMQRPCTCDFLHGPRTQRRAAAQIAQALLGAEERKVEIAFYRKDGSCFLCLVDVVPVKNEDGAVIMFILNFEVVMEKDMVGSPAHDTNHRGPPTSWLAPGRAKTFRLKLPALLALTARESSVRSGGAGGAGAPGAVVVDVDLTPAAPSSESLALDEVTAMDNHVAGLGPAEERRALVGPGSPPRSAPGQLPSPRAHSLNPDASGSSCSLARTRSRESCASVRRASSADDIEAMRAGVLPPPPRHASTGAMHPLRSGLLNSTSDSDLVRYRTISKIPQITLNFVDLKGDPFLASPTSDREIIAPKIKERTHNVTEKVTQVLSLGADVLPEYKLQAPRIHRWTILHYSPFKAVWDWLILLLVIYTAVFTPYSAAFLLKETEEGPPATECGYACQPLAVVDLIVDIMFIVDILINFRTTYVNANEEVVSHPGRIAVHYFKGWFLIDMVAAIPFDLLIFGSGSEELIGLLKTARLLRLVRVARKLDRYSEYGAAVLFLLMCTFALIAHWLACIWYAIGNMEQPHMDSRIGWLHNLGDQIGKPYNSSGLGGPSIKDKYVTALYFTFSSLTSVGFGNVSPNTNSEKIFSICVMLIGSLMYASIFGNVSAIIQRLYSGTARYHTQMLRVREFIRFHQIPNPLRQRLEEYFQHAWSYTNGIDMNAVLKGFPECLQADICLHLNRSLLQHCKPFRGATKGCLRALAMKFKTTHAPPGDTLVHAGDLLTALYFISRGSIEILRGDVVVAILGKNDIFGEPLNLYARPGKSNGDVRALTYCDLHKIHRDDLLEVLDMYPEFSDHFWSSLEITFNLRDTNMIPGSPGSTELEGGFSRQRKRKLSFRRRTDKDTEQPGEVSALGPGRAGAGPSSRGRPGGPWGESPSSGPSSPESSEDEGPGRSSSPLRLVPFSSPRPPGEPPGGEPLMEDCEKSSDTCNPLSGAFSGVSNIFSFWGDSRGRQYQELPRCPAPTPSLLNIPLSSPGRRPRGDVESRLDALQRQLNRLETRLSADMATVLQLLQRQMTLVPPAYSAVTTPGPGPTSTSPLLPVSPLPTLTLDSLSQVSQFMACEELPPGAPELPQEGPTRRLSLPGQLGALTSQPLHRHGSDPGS

With `Cc1ccc(C(=O)c2ccccc2)cc1`, the Potency in assay [1] and in assay [2] was 31.7 µM (active) in each case.

For `CCOc1c(N2CCOCC2)cnn(C)c1=O`, the Potency entry in assay [1], in assay [2] and in assay [3] was “inactive” throughout.

In the case of `NCCCC[C@H](N[C@@H](CCc1ccccc1)C(=O)O)C(=O)N1CCC[C@H]1C(=O)O`, the Potency entry in assay [1] was “inactive”.

Consider `CC1(C)[C@@H]2CC[C@@]1(C)[C@H](O)C2`, for which the Potency entry in assay [1], in assay [2] and in assay [3] was “inactive” throughout.

As to `C=COC(=O)C(C)(CC)CCC(C)C` (stereo not drawn), the Potency result in assay [1], in assay [2] and in assay [3] was “inactive” in each case.

On to `C[N+](C)(CCOc1ccccc1)Cc1cccs1`, for which the Potency entry in assay [1] and in assay [2] was “inactive” in each case.

Regarding `O=S(=O)(O)c1cc(O)c(O)c(S(=O)(=O)O)c1`, the Potency entry in assay [1], in assay [2] and in assay [3] was “inactive” each time.

On to `FB(F)F`, for which the Potency result in assay [1], in assay [2] and in assay [3] was “inactive” in each case.

`CN1CCN(c2cc3c(nn2)Oc2ccccc2N3C)CC1`: the activity change, negative = inhibition was 2.38% [at 23.6 µM] in assay [1] and 0.457% [at 15.8 µM] in assay [3]. Moreover, in assay [2], the Potency entry was “inactive”.

Consider `CC(=O)c1ccccc1[N+](=O)[O-]`, for which the Potency result in assay [1] and in assay [3] was “inactive” throughout. In addition, the Potency in assay [2] was 39.2 µM (active).

For the molecule `OCCc1ccccn1`, the Potency result in assay [1], in assay [2] and in assay [3] was “inactive” each time.

With `CCOC(=O)COc1cc(-n2ncc(C(F)(F)F)c(C)c2=O)c(F)cc1Cl`, the Potency is 31.7 µM (active) in assay [1], 35.6 µM (active) in assay [2] and 43.6 µM (active) in assay [3].

Take `NC(CCC(=O)O)C(=O)O` (stereo not drawn): the Potency result in assay [1], in assay [2] and in assay [3] was “inactive” throughout.

Turning to `CC(=O)O[C@@]12CO[C@@H]1C[C@H](O)[C@@]1(C)C(=O)[C@H](O)C3=C(C)[C@@H](OC(=O)[C@H](O)[C@@H](NC(=O)OC(C)(C)C)c4ccccc4)C[C@@](O)([C@@H](OC(=O)c4ccccc4)[C@H]21)C3(C)C`, the Potency entry in assay [1], in assay [2] and in assay [3] was “inactive” in each case.
